Test results published in PubChem BioAssay (EPA / NIEHS).
“And” between values parts separate entries of the source, which are not always exact repeats. Equal values may be shown once. Some structures have more than one record in an assay (separate samples or runs), and their calls can disagree. The source made the active and inactive calls. How the source made its calls: active means hit-call score of the fitted dose curve at least 0.9, where 1 is the maximum; inactive means score below 0.9.

Legend:
[1] = ATG_DR4_LXR_CIS: Attagene CIS-FACTORIAL HepG2 Assay for human Liver X Receptor (LXR), DR4 submotif (AID 2282929); details: HepG2 Attagene DR4 cis-reporter, mRNA transcription; AC50: actives raise or lower the signal unless noted; outcome: actives raise or lower the signal unless noted
Procedure, shortened: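 The endpoint is DR4-element-driven reporter transcripts after 24 h chemical exposure of transfected HepG2 cells. These were measured via RT-PCR and capillary electrophoresis, and gain or loss of signal was fitted relative to DMSO controls.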

[2] = ATG_AP_1_CIS: Attagene CIS-FACTORIAL HepG2 Assay for human Activator Protein 1 (AP-1) (AID 2282931); details: HepG2 Attagene cis-factorial AP-1 reporter mRNA; actives raise or lower the signal
Procedure, shortened: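 Readout is reporter transcript level from endogenous transcription factor activity, quantified by RT-PCR with fluorescent primer extension and capillary electrophoresis. Transiently transfected HepG2 cells, 24 h exposure. Curves fitted both directions versus DMSO.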

[3] = ATG_AP_2_CIS: Attagene CIS-FACTORIAL HepG2 Assay for human Activator Protein 2 (AP-2) (AID 2282932); details: HepG2 AP-2 cis-reporter, Attagene transcription factor profiling; AC50: actives raise or lower the signal unless noted; outcome: actives raise or lower the signal unless noted
Procedure, shortened: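 Step one: transient transfection of HepG2 with reporter transcription units. Step two: 24 h chemical exposure. Step three: RNA extraction, RT-PCR, labelled fragment analysis by capillary electrophoresis; DMSO serves as baseline.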

[4] = ATG_BRE_CIS: Attagene CIS-FACTORIAL HepG2 Assay for human Bone Morphogenetic Protein (BMP) Response Element (BRE) (AID 2282933); details: HepG2 BMP response element reporter, Attagene transcription factor profiling; actives raise or lower the signal
Procedure, shortened: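 After a 24 h chemical treatment, transiently transfected HepG2 cells were lysed for RNA; reporter transcripts were quantified by fluorescent RT-PCR and capillary electrophoresis, normalised to DMSO.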

[5] = molecular target: Transcription factor E2F1 (Homo sapiens) (UniProt Q01094); test: ATG_E2F_CIS: Attagene CIS-FACTORIAL HepG2 Assay for human E2F Transcription Factor 1 (AID 2282935); details: HepG2 Attagene cis-reporter, E2F reporter RNA transcripts; actives raise or lower the signal
Procedure, shortened: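 Total RNA from 24 h-treated, reporter-transfected HepG2 cells undergoes DNase I treatment, oligo(dT) reverse transcription, PCR and 6-FAM primer extension before capillary electrophoresis.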

[6] = ATG_E_Box_CIS: Attagene CIS-FACTORIAL HepG2 Assay for human Enhancer Box (E-box) (AID 2282936); details: HepG2 E-box cis-reporter transcription, actives raise or lower the signal
Procedure, shortened: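 DMSO served as negative control and baseline for bidirectional fitting. Human hepatoma HepG2 cells, transiently transfected with cis-reporter constructs, were dosed 24 h; reporter mRNA read by RT-PCR and capillary electrophoresis.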

[7] = ATG_M_61_CIS: Attagene CIS-FACTORIAL HepG2 Assay for M61 Transcription Factor (Internal Marker) (AID 2282937); details: HepG2 Attagene CIS-FACTORIAL M61 internal marker reporter; actives raise or lower the signal
Procedure, shortened: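 Readout is reporter mRNA by RT-PCR, fluorescent primer extension and capillary electrophoresis, with gain or loss fitted relative to DMSO. Transfected HepG2 cells carrying endogenous-TF-driven cis reporters were exposed to chemicals for 24 hours.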

[8] = ATG_EGR_CIS: Attagene CIS-FACTORIAL HepG2 Assay for human Early Growth Response 1 (EGR1) (AID 2282938); details: HepG2 Attagene CIS-FACTORIAL EGR reporter mRNA; actives raise or lower the signal
Procedure, shortened: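 After 24 h compound exposure, RNA from reporter-transfected HepG2 cells was reverse-transcribed, PCR-amplified, fluorescently labelled and resolved by capillary electrophoresis. EGR1 reporter transcript changes, up or down, were fitted against DMSO, reflecting endogenous transcription-factor activity.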

[9] = ATG_Ets_CIS: Attagene CIS-FACTORIAL HepG2 Assay for human Erythroblast Transformation Specific (ETS) (AID 2282941); details: HepG2 ETS cis-reporter transcription; AC50: actives raise or lower the signal unless noted; outcome: actives raise or lower the signal unless noted
Procedure, shortened: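 Human HepG2 hepatoma cells were transiently transfected with promoter-driven reporter constructs and treated for 24 hours. Reporter transcripts were quantified by RT-PCR with fluorescent primer extension; bidirectional curve fitting used DMSO as reference.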

[10] = molecular target: Hepatocyte nuclear factor 3-beta (Homo sapiens) (UniProt Q9Y261); test: ATG_FoxA2_CIS: Attagene CIS-FACTORIAL HepG2 Assay for human Forkhead box A2 (FOXA2) (AID 2282942); details: HepG2 cis-reporter transcription factor activity, 24 h; actives raise or lower the signal
Procedure, shortened: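 Endogenous transcription factor activity is captured via cis-element-driven reporter transcripts in transfected HepG2. Total RNA taken at 24 h post-dosing; labelled RT-PCR products resolved by capillary electrophoresis. Gain or loss fitted versus DMSO.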

[11] = ATG_FoxO_CIS: Attagene CIS-FACTORIAL HepG2 Assay for human Forkhead box O (FoxO) (AID 2282943); details: HepG2 Attagene cis-reporter, FoxO element, mRNA; actives raise or lower the signal
Procedure, shortened: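 Human hepatoma HepG2 cells carry transiently introduced reporter transcription units controlled by cis promoter elements. Chemical treatment lasted 24 h, and mRNA signal was compared with DMSO.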

[12] = ATG_GATA_CIS: Attagene CIS-FACTORIAL HepG2 Assay for human GATA Binding Protein (AID 2282944); details: HepG2 GATA cis-element reporter, Attagene multiplex mRNA; actives raise or lower the signal
Procedure, shortened: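 Measures endogenous transcription factor-driven reporter mRNA in HepG2 cells transiently carrying cis-regulated constructs. 24 h dosing; RNA via oligo(dT) reverse transcription, PCR, HpaI digestion, capillary electrophoresis; fitted relative to DMSO.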

[13] = ATG_GLI_CIS: Attagene CIS-FACTORIAL HepG2 Assay for human Zinc Finger Protein GLI1 (AID 2282945); details: HepG2, Attagene cis-factorial reporter mRNA, GLI element; actives raise or lower the signal
Procedure, shortened: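 Bidirectional curve fits relative to DMSO, using reporter mRNA levels from RT-PCR plus capillary electrophoresis. Cells were HepG2 transiently carrying cis-regulated reporter constructs, harvested 24 h after dosing.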

[14] = molecular target: Bile acid receptor (Homo sapiens) (UniProt Q96RI1); test: ATG_IR1_CIS: Attagene CIS-FACTORIAL HepG2 Assay for human Nuclear Receptor Subfamily 1 Group H Member 4 (NR1H4), IR1 submotif (AID 2282946); details: IR1 reporter transcription, actives raise or lower the signal
Procedure, shortened: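 Cells (human HepG2) carry transiently transfected cis-promoter reporter transcription units. Compounds are incubated 24 h, total RNA is reverse-transcribed and amplified, and labelled fragments are resolved by capillary electrophoresis. Curves use DMSO as baseline.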

[15] = ATG_ISRE_CIS: Attagene CIS-FACTORIAL HepG2 Assay for human Interferon Regulatory Factor 1 (IRF1) binding to an Interferon-Stimulated Response Element (ISRE) (AID 2282948); details: HepG2 ISRE cis-reporter (Attagene), mRNA transcription readout; actives raise or lower the signal
Procedure, shortened: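 Cell-based cis-reporter assay; HepG2; 24 h exposure; reporter mRNA by RT-PCR plus capillary electrophoresis fluorescence; activity in either direction scored relative to DMSO.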

[16] = molecular target: Retinoic acid receptor alpha (Homo sapiens) (UniProt P10276); test: ATG_DR5_RAR_CIS: Attagene CIS-FACTORIAL HepG2 Assay for human Retinoic Acid Receptor Alpha (RARE), DR5 submotif (AID 2282934); details: HepG2 Attagene cis-factorial RARE DR5 reporter, mRNA; actives raise or lower the signal;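 on AC50: reporter responds to endogenous RAR alpha beta and gamma in HepG2 not RARA alone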
Procedure, shortened: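 HepG2, transient cis-reporter transfection, 24 h exposure. mRNA readout: RT-PCR, FAM label, HpaI cut, capillary electrophoresis. DMSO baseline, gain/loss fitting.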

[17] = ATG_M_19_CIS: Attagene CIS-FACTORIAL HepG2 Assay for M19 Transcription Factor (Internal Marker) (AID 2282939); details: HepG2 Attagene CIS-FACTORIAL M19 internal marker reporter; actives raise or lower the signal
Procedure, shortened: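 In this multiplexed cell assay, transiently transfected HepG2 reporter units report endogenous transcription-factor activity; after 24 hours of treatment, labelled reporter cDNA fragments are quantified by capillary electrophoresis and fitted bidirectionally against DMSO.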

[18] = ATG_ERE_CIS: Attagene CIS-FACTORIAL HepG2 Assay for Estrogen Response Element (ERE) (AID 2282940); details: HepG2 ERE cis-reporter, Attagene RNA transcript; actives raise or lower the signal
Procedure, shortened: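 Measuring endogenous transcription factor output, the assay doses transfected HepG2 cells for 24 hours and quantifies reporter transcripts by fluorescent RT-PCR and capillary electrophoresis, with DMSO as baseline.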

[19] = ATG_GRE_CIS: Attagene CIS-FACTORIAL HepG2 Assay for human Glucocorticoid Response Elements (GRE) (AID 2282947); details: HepG2 GRE cis-reporter, Attagene multiplex mRNA; AC50: actives raise or lower the signal unless noted; outcome: actives raise or lower the signal unless noted
Procedure, shortened: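 Assay uses human hepatoma HepG2 cells transfected with cis-promoter reporter units, exposed 24 h. mRNA from reporters detected by RT-PCR plus capillary electrophoresis; DMSO serves as negative control and baseline.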

Measured: AC50

Chain of Retinoic acid receptor alpha (Homo sapiens) (P10276 whole entry, looked up): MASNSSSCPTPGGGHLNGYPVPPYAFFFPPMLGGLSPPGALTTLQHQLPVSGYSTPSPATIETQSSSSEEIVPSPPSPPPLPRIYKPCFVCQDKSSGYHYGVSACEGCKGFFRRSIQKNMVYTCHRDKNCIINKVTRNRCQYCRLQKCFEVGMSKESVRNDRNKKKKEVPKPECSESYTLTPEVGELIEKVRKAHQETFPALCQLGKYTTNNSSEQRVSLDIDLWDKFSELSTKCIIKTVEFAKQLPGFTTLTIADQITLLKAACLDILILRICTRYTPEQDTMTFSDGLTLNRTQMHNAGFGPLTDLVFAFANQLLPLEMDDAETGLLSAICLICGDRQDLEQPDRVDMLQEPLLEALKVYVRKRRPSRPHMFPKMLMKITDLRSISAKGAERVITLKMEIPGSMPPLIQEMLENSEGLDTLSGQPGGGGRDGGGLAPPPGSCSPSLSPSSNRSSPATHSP
Chain of Bile acid receptor (Homo sapiens) (Q96RI1 whole entry, looked up, the tested form may be a part): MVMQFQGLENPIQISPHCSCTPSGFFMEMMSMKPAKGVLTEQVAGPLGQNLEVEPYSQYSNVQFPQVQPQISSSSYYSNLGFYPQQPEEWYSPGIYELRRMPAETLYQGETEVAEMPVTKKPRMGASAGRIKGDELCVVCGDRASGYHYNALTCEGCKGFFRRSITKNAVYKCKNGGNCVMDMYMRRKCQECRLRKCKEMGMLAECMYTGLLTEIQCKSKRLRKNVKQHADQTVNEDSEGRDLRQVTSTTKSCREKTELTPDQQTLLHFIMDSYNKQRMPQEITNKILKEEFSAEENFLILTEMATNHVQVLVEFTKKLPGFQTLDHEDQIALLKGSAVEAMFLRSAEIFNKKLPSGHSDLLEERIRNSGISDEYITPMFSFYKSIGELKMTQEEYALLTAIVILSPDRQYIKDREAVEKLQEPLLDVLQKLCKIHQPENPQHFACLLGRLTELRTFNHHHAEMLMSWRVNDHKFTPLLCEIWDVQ
Chain of Hepatocyte nuclear factor 3-beta (Homo sapiens) (Q9Y261 whole entry, looked up): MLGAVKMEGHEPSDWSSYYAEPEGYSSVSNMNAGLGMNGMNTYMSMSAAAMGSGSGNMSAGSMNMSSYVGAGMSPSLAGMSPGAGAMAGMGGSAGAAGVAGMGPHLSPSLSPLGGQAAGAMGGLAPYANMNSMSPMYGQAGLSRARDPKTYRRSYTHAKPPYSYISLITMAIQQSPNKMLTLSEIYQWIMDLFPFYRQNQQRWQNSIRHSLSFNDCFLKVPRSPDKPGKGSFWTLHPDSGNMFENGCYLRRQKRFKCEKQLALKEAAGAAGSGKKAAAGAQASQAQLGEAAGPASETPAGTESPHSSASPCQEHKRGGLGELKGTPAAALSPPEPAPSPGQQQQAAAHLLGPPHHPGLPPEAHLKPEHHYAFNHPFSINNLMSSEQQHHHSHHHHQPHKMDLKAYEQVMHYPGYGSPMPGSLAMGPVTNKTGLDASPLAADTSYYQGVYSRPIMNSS
Chain of Transcription factor E2F1 (Homo sapiens) (Q01094 whole entry, looked up): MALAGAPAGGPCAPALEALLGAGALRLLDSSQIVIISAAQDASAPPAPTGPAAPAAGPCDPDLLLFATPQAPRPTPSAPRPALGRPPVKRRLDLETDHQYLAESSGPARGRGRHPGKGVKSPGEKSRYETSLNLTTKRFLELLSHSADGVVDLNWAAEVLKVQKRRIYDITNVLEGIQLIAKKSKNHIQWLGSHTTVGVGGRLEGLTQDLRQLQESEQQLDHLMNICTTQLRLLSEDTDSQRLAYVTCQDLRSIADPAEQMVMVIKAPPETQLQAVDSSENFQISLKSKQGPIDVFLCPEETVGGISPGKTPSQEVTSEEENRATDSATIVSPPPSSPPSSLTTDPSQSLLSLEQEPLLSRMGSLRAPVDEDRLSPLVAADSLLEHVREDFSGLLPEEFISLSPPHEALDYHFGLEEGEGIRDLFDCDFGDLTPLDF

CCCCC=O
inactive: [1] | [2] | [3] | [4] | [5] | [6] | [7] | [8] | [9] | [10] | [11] | [12] | [13] | [14] | [15]

CC(C)c1c(C(=O)Nc2ccccc2)c(-c2ccccc2)c(-c2ccc(F)cc2)n1CC[C@@H](O)C[C@@H](O)CC(=O)O
inactive: [2] | [4] | [16] | [5] | [6] | [7] | [17] | [9] | [10] | [11] | [12] | [13] | [15]
active: [1] 136 µM and 42.6 µM | [16] 161 µM | [6] 28.2 µM | [8] 94.5 µM and 28.3 µM

Oc1ccc(Cc2ccccc2O)cc1
inactive: [1] | [2] | [3] | [16] | [5] | [6] | [7] | [8] | [9] | [10] | [11] | [12] | [13] | [14] | [19] | [15]
active: [18] 7.8 µM

CC(O)COc1ccccc1 (stereo not given)
inactive: [1] | [2] | [3] | [4] | [16] | [6] | [7] | [8] | [17] | [9] | [10] | [11] | [12] | [13] | [14] | [19] | [15]

COCN(COC)c1nc(N(COC)COC)nc(N(COC)COC)n1
active: [18] 23.7 µM
inactive: [1] | [2] | [3] | [4] | [16] | [6] | [7] | [8] | [17] | [9] | [10] | [11] | [12] | [13] | [14] | [19] | [15]

N=C(N)c1ccc(OCCCCCOc2ccc(C(=N)N)cc2)cc1
inactive: [3] | [16] | [7] | [17] | [9] | [10] | [11] | [12] | [13] | [19]
active: [1] 116 µM | [2] 0.813 µM | [4] 23.3 µM | [6] 137 µM | [8] 87.5 µM | [18] 23.2 µM | [15] 57.9 µM

CC1=NN(c2ccccc2)C(=O)C1
inactive: [1] | [2] | [3] | [4] | [16] | [5] | [6] | [7] | [8] | [17] | [18] | [9] | [11] | [12] | [13] | [14] | [15]

O=S(=O)(c1ccc(OCc2ccccc2)cc1)c1ccccc1O
active: [1] 33.4 µM | [16] 31.7 µM | [8] 33.4 µM | [9] 33.4 µM | [11] 50.8 µM | [12] 55.4 µM | [13] 51.1 µM | [14] 56 µM | [19] 42.4 µM | [15] 48.7 µM
inactive: [2] | [3] | [4] | [5] | [6] | [7] | [18]
